The panel holds about 83,000 compounds, 20% with a hit somewhere; the sample as a whole holds those more often.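 Method: cells in 96-well plates; compound added at one concentration; 48 h incubation; percent growth measured; values under 10 scored active.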 A number with no mark means an inactive call. Active and inactive are the calls of the source.

This passage reports growth results from PubChem BioAssay (NCI).

The first assay deals with T-47D breast. Kind of assay: NCI-60 one-dose screen, 48 h (100 = growth as untreated, 0 = no growth, -100 = all killed). Conditions: 10 µM unless noted.
For `COc1ccc(-c2oc3cc(O)c(OC)c(O)c3c(=O)c2OC)cc1O`, the growth was 53.1%.

Consider `c1ccc(-c2nnc(Nc3nnc(-c4ccccc4)s3)s2)cc1`, for which the growth is 93.8%.

For `CCN1CCN(c2cc(-c3cn[nH]c3-c3cc(C)cc(OC)c3)nc(-c3cccnc3)n2)CC1`, the growth was 83.1%.

As to `CCCn1cnc2c1c(=O)n(CCCCC(C)=O)c(=O)n2C`, the growth was 99%.

Turning to `O=C1C2C3C=CC(O3)C2C(=O)N1Nc1ccccc1` (centres undefined), the growth is 112%.

For the compound `O=C(Nc1ccncc1)C(=O)c1cn(S(=O)(=O)c2cccc(F)c2)c2ccccc12`, the growth is 31.6%.

As for `COc1ccc(-c2csc(NC(=O)c3cc(OC)c(OC)c(OC)c3)n2)cc1`, the growth was 94.8%.

Turning to `CCC1=C(c2ccc(OC)cc2)C(C)(C)Oc2cc(O)c(CN3CCCC3)cc21`, the growth was 68.2%.

As for `CCOc1nc(-c2ccccc2)cc2c(O)c(-c3nnco3)[nH]c(=O)c12`, the growth is 2.73% (active).

With `C=C1CC[C@@H]2[C@](C)(COC(C)=O)[C@H](OC(C)=O)CC[C@@]2(C)[C@@H]1CC(Nc1ccc(S(=O)(=O)Nc2cc(C)on2)cc1)C1=CCOC1=O` (some centres undefined), the growth was 63.6%.

Turning to `COc1ccc(C2=NN(C(=O)c3cc(OC)c(OC)c(OC)c3)C(c3ccc(C#N)cc3)C2)cc1OC` (centres undefined), the growth is 37.1%.

Take `O=C1/C(=N/O)CCc2ccccc21`: the growth was 100%.

Turning to `O=C(/C=C/c1cccnc1)NCCCCC1CCCN(C(=O)c2ccccc2)C1` (centres undefined), the growth was 47.3%.

Turning to `COc1ccc(Nc2ccnc(NCCCNc3ccnc4cc(Cl)ccc34)n2)cc1`, the growth was -51.8% (active).

`COc1ccc2nc(NC(=O)c3cc(-c4ccc(F)cc4)n4nc(-c5ccccc5)cc4n3)sc2c1`: the growth is 89.5%.

For `COc1cc(/C=C/C(=O)N2CCN(C(=O)/C=C/c3ccccc3)CC2)cc(OC)c1OC`, the growth is 110%.

Regarding `O=C1C[C@@H]2/C(=C(O)\C=C\c3ccccc3)C(=O)C=C[C@@H]2O1`, the growth is 16.7%.

Take `COc1cc(/C=C/c2nnc(-c3cc(-c4ccccc4)n[nH]3)o2)cc(OC)c1OC`: the growth was 73.2%.

For the compound `O=[N+]([O-])c1ccc2c(c1)S(=O)c1cc([N+](=O)[O-])ccc1N2`, the growth is 96.6%.

In the case of `C/C(=C\CCc1ccoc1)CC/C=C(\C)CCCN1CCC(CO)CC1`, the growth was 35.9%.

`O=C1/C(=C/c2ccc([N+](=O)[O-])o2)Oc2ccc(Cl)cc21`: the growth is -28.9% (active).

For `COc1cc(C2NC(c3ccc(Cl)cc3)C(C)/C(=N/NC(N)=S)C2C)cc(OC)c1OC` (centres undefined), the growth was 82.7%.

Take `CCC(CC)NCCCCCNc1cc(OC)cc2cccnc12`: the growth was 73.8%.

`CCOc1nc(-c2ccccc2)cc2c(O)c(C(=O)n3nc(C)cc3C)[nH]c(=O)c12`: the growth is 107%.

For the compound `O=C(/C(=N/O)S(=O)(=O)c1ccccc1)c1cccs1`, the growth was 93.2%.

On to `COc1cc(C2NC(c3ccc(Cl)cc3)C(C)C(=NC(=O)c3cnccn3)C2C)cc(OC)c1OC` (centres undefined), for which the growth was 88%.

In the case of `COc1ccc2c(c1)C(=O)/C(=C/c1ccc([N+](=O)[O-])s1)O2`, the growth was -49.1% (active).

Regarding `COc1cc(C(=O)/C=C/c2cccnc2Nc2ccccc2)cc(OC)c1OC`, the growth is -39.8% (active).

Consider `CCCCn1c(Cc2ccc(Cl)cc2)nc2cc(OC)c(OC)cc2c1=O`, for which the growth is 101%.

As for `OCCOc1c(Cl)cc(Cl)cc1Cl`, the growth is 109%.

For the compound `COc1ccc2nc3cc(Cl)ccc3c(N3CCN(c4ccnc(Nc5ccc(F)cc5)n4)CC3)c2c1`, the growth is 54.5%.

For the compound `COc1ccc(-c2cc(Cc3cccs3)c(=O)n(Cn3ccc4ccccc43)n2)cc1`, the growth was 109%.

As to `CCc1[nH]nc(-c2ccc(OC)cc2)c1-c1ccccc1OCCN(CC)CC`, the growth is 97.4%.

With `COc1ccc(-c2cc(C(=O)Nc3nc4cc(C)c(C)cc4s3)nc3cc(-c4ccccc4)nn23)cc1OC`, the growth is 103%.

Consider `Nc1ccc2c3c(cccc13)-c1ccccc1-2`, for which the growth is 92.3%.

For `COc1cccc(-c2nnc(N)o2)c1`, the growth was 97.7%.

With `COc1cc2c(cc1OCCCOc1ccc(-c3cc4ccccc4c4ccccc34)cc1)N=C[C@@H]1CCCN1C2=O`, the growth is -66.4% (active).

The subject of the next assay is BT-549 breast. The description is as above. Conditions: 10 µM unless noted.
`COc1ccc(-c2oc3cc(O)c(OC)c(O)c3c(=O)c2OC)cc1O`: the growth is -4.89% (active).

Consider `c1ccc(-c2nnc(Nc3nnc(-c4ccccc4)s3)s2)cc1`, for which the growth is 106%.

Consider `CCN1CCN(c2cc(-c3cn[nH]c3-c3cc(C)cc(OC)c3)nc(-c3cccnc3)n2)CC1`, for which the growth is 92.9%.

Regarding `CCCn1cnc2c1c(=O)n(CCCCC(C)=O)c(=O)n2C`, the growth is 103%.

Consider `O=C1C2C3C=CC(O3)C2C(=O)N1Nc1ccccc1` (centres undefined), for which the growth is 108%.

Take `O=C(Nc1ccncc1)C(=O)c1cn(S(=O)(=O)c2cccc(F)c2)c2ccccc12`: the growth is 27.8%.

Regarding `COc1ccc(-c2csc(NC(=O)c3cc(OC)c(OC)c(OC)c3)n2)cc1`, the growth is 106%.

As to `CCC1=C(c2ccc(OC)cc2)C(C)(C)Oc2cc(O)c(CN3CCCC3)cc21`, the growth was 65.7%.

Consider `CCOc1nc(-c2ccccc2)cc2c(O)c(-c3nnco3)[nH]c(=O)c12`, for which the growth is 41.6%.

As for `C=C1CC[C@@H]2[C@](C)(COC(C)=O)[C@H](OC(C)=O)CC[C@@]2(C)[C@@H]1CC(Nc1ccc(S(=O)(=O)Nc2cc(C)on2)cc1)C1=CCOC1=O` (some centres undefined), the growth is 27.2%.

In the case of `COc1ccc(C2=NN(C(=O)c3cc(OC)c(OC)c(OC)c3)C(c3ccc(C#N)cc3)C2)cc1OC` (centres undefined), the growth was 28.6%.

In the case of `O=C1/C(=N/O)CCc2ccccc21`, the growth is 102%.

With `O=C(/C=C/c1cccnc1)NCCCCC1CCCN(C(=O)c2ccccc2)C1` (centres undefined), the growth was 73.7%.

Regarding `COc1ccc(Nc2ccnc(NCCCNc3ccnc4cc(Cl)ccc34)n2)cc1`, the growth was -16.8% (active).

Regarding `COc1ccc2nc(NC(=O)c3cc(-c4ccc(F)cc4)n4nc(-c5ccccc5)cc4n3)sc2c1`, the growth was 53.5%.

As to `COc1cc(/C=C/C(=O)N2CCN(C(=O)/C=C/c3ccccc3)CC2)cc(OC)c1OC`, the growth was 104%.

With `O=C1C[C@@H]2/C(=C(O)\C=C\c3ccccc3)C(=O)C=C[C@@H]2O1`, the growth was -40.5% (active).

As to `COc1cc(/C=C/c2nnc(-c3cc(-c4ccccc4)n[nH]3)o2)cc(OC)c1OC`, the growth was 112%.

In the case of `O=[N+]([O-])c1ccc2c(c1)S(=O)c1cc([N+](=O)[O-])ccc1N2`, the growth was 102%.

As to `C/C(=C\CCc1ccoc1)CC/C=C(\C)CCCN1CCC(CO)CC1`, the growth was 54.2%.

As for `O=C1/C(=C/c2ccc([N+](=O)[O-])o2)Oc2ccc(Cl)cc21`, the growth was -53.4% (active).

As for `COc1cc(C2NC(c3ccc(Cl)cc3)C(C)/C(=N/NC(N)=S)C2C)cc(OC)c1OC` (centres undefined), the growth was 111%.

Take `CCC(CC)NCCCCCNc1cc(OC)cc2cccnc12`: the growth is 88%.

For the compound `CCOc1nc(-c2ccccc2)cc2c(O)c(C(=O)n3nc(C)cc3C)[nH]c(=O)c12`, the growth was 99.9%.

With `O=C(/C(=N/O)S(=O)(=O)c1ccccc1)c1cccs1`, the growth is 103%.

As to `COc1cc(C2NC(c3ccc(Cl)cc3)C(C)C(=NC(=O)c3cnccn3)C2C)cc(OC)c1OC` (centres undefined), the growth is 102%.

As for `COc1ccc2c(c1)C(=O)/C(=C/c1ccc([N+](=O)[O-])s1)O2`, the growth was -52.9% (active).

On to `COc1cc(C(=O)/C=C/c2cccnc2Nc2ccccc2)cc(OC)c1OC`, for which the growth was -55.5% (active).

On to `CCCCn1c(Cc2ccc(Cl)cc2)nc2cc(OC)c(OC)cc2c1=O`, for which the growth is 38%.

Take `OCCOc1c(Cl)cc(Cl)cc1Cl`: the growth is 109%.

With `COc1ccc2nc3cc(Cl)ccc3c(N3CCN(c4ccnc(Nc5ccc(F)cc5)n4)CC3)c2c1`, the growth was 88.3%.

With `COc1ccc(-c2cc(Cc3cccs3)c(=O)n(Cn3ccc4ccccc43)n2)cc1`, the growth is 116%.

Consider `CCc1[nH]nc(-c2ccc(OC)cc2)c1-c1ccccc1OCCN(CC)CC`, for which the growth was 87.7%.

Turning to `COc1ccc(-c2cc(C(=O)Nc3nc4cc(C)c(C)cc4s3)nc3cc(-c4ccccc4)nn23)cc1OC`, the growth was 122%.

`Nc1ccc2c3c(cccc13)-c1ccccc1-2`: the growth was 71%.

Turning to `COc1cccc(-c2nnc(N)o2)c1`, the growth was 87.4%.

Take `COc1cc2c(cc1OCCCOc1ccc(-c3cc4ccccc4c4ccccc34)cc1)N=C[C@@H]1CCCN1C2=O`: the growth was -50.8% (active).
